Experiment [1] can be described thus: A549 cell viability effects, profiling panel, calcein-AM fluorescence, 48 h, basal (AID 1162). The conditions noted are these: higher = more signal.
A short description of experiment [2]: adipocyte viability effects, profiling panel, cell-based, 3T3-L1 adipocytes, calcein-AM fluorescence, 48 h, basal (AID 1163). The conditions noted are these: 3T3-L1 adipocytes viability, higher = more signal.
The nature of experiment [3]: HepG2 cell viability effects, profiling panel, calcein-AM fluorescence, 48 h, basal (AID 1164). The conditions noted are these: higher = more signal.
A short description of experiment [4]: MM1S cell viability effects, profiling panel, calcein-AM fluorescence, 48 h, basal (AID 1165).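 Also: viability of MM1S multiple myeloma cells under basal unstimulated conditions.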 The conditions noted are these: higher = more signal.
Experiment [5] is described as follows: basal RPMI8226 viability, no added stimulus, profiling panel, cell-based, calcein-AM fluorescence, 48 h, PK04 Diversity Set (AID 1166).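 Also: cells grown under basal conditions without added stimulus.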 The conditions noted are these: RPMI8226 myeloma viability, higher = more signal.
Experiment [6] is described as follows: basal HepG2 mitochondrial membrane potential changes, profiling panel, cell-based, JC-1 fluorescence, 24 h, 100 nL compound (AID 1167). The conditions noted are these: higher = more signal.
Experiment [7] in a line: basal 3T3-L1 adipocyte mitochondrial potential changes, profiling panel, cell-based, JC-1 fluorescence, 3T3-L1 adipocytes, 24 h, 100 nL compound (AID 1168). The conditions noted are these: JC-1 mitochondrial fluorescence, higher = more signal, called active from +8 up or from −8 down.
A short description of experiment [8]: basal RPMI8226 mitochondrial membrane potential changes, profiling panel, cell-based, JC-1 fluorescence, 24 h, 100 nL compound (AID 1169). The conditions noted are these: RPMI8226 myeloma, JC-1 mitochondrial potential fluorescence, higher = more signal.
Experiment [9] in a line: basal MM1S mitochondrial membrane potential changes, profiling panel, cell-based, JC-1 fluorescence, 24 h, 100 nL compound (AID 1170). The conditions noted are these: higher = more signal.
Experiment [10] in a line: A549 lung cancer cell viability effects, profiling panel, resazurin fluorescence, 24 h, PK04 Diversity Set (AID 1171). The conditions noted are these: higher = more signal, called active from +8 up or from −8 down. (In general: Resazurin is reduced to fluorescent resorufin, in cell work by metabolically active cells.)

SMILES strings stand for the structures. Activity calls are given as the source filed them.
Also: test concentration not given here.

As for `O=C1O[C@H](c2ccccc2)[C@H](c2ccccc2)N2[C@H]1[C@@H](C(=O)O)[C@]1(C(=O)Nc3ccc(C#CC4(O)CCCCCC4)cc31)[C@H]2c1ccccc1OCCO`, the z-score in experiment [1] was 0.631; in [2], 0.0596; in experiment [3] it was -0.0165; in experiment [4], -3.38; in experiment [5], -4.15; in experiment [6], -2.61. The z-score in experiment [7] was -0.521 (inactive); in experiment [8], -0.911; in experiment [9] it was -0.681; in experiment [10] it was 0.95 (inactive).
Regarding `CN1C2C=C(c3ccc(CO)cc3)C(C3C(=O)N(C(N)=O)C(=O)C32)C1C1CC1` (stereo not given), the z-score is -0.497 in experiment [1]; 0.0457 in [2]; -0.157 in experiment [3]; 0.341 in experiment [4]; -0.773 in [5]; -0.391 in experiment [6]. Moreover, the z-score is -0.242 (inactive) in experiment [7], -0.482 in experiment [8], 0.326 in experiment [9] and 0.182 (inactive) in experiment [10].
In the case of `C=CCOC(=O)[C@H]1[C@@H]2C(=O)O[C@@H](c3ccccc3)[C@@H](c3ccccc3)N2[C@@H](c2ccc(OCCOC(=O)[C@H]3C[C@H]4C(=O)NCC(=O)N4[C@H]3c3ccc(O)cc3)cc2)[C@]12C(=O)Nc1ccccc12`, the z-score in [1] was -0.759; in experiment [2] it was 0.645; in experiment [3], -1.05; in experiment [4] it was 0.117; in experiment [5] it was -0.259; in [6], -1.42. In addition, the z-score is 0.962 (inactive) in [7], -0.356 in experiment [8], -0.821 in experiment [9] and 0.729 (inactive) in [10].
`CC(C)c1ccc(NN2C(C(O)c3ccccc3)C=CC3C(=O)N(c4ccccc4)C(=O)C32)cc1` (stereo not given): the z-score is 1.53 in experiment [1]; -1.6 in experiment [2]; 1.22 in experiment [3]; -0.168 in experiment [4]; 0.159 in experiment [5]; -1.13 in [6]. Moreover, the z-score in experiment [7] was 0.821 (inactive); in experiment [8] it was -0.197; in [9] it was -0.906; in experiment [10], 0.235 (inactive).
In the case of `CC[C@@H](O[Si](C#C[Si](C(C)C)(C(C)C)C(C)C)(C(C)C)C(C)C)c1cn([C@H](C)c2ccccc2)nn1`, the z-score in [1] is -0.7; in [2] it was -0.685; in [3] it was -0.499; in experiment [4], 0.375; in [5], 0.253; in experiment [6], -0.0266. Further, the z-score in [7] was -1.02 (inactive); in experiment [8], 0.0594; in [9], -0.876; in experiment [10], 0.566 (inactive).
On to `CO[C@H]1O[C@H](CO)[C@@H](OC(=O)Nc2cccc(F)c2)[C@H](OC(=O)c2cc3ccccc3[nH]2)[C@H]1OC(=O)c1cc2ccccc2[nH]1`, for which the z-score in experiment [1] is 1.16; in [2] it was 0.437; in experiment [3] it was 0.387; in experiment [4], 0.0134; in experiment [5] it was 0.804; in experiment [6] it was -1.56. Besides, the z-score was 2.42 (inactive) in [7], -0.397 in [8], -0.415 in experiment [9] and -2.49 (inactive) in [10].
As for `C[N+](C)(C)CCCC[C@@H]1NC(=O)[C@H]2C[C@@H](C(=O)NCCCCCN)[C@@H](c3ccc(O)cc3)N2C1=O`, the z-score is 2.02 in [1]; 0.727 in experiment [2]; -0.224 in [3]; -1.68 in experiment [4]; -0.145 in experiment [5]; 1.66 in experiment [6]. The z-score in experiment [7] was -0.359 (inactive); in [8], 0.144; in experiment [9] it was -0.292; in experiment [10], 0.78 (inactive).
As to `C=CCNC(=O)[C@@H]1[C@H]2C(=O)O[C@H](c3ccccc3)[C@H](c3ccccc3)N2[C@H](c2ccc(O)cc2)[C@@]12C(=O)N(C(=O)OCCOC)c1ccc(C#CCC(C(=O)OC)C(=O)OC)cc12`, the z-score in experiment [1] was 0.468; in experiment [2] it was 0.0473; in experiment [3], 0.419; in experiment [4], -1.83; in experiment [5], -2.88; in [6], 0.206. Moreover, the z-score was 0.605 (inactive) in experiment [7], -0.161 in experiment [8], -0.012 in experiment [9] and -0.419 (inactive) in experiment [10].
For `[N-]=[N+]=NCc1ccccc1C[C@]1(C(=O)N2CCCCC2)COC(c2ccc(OCCCO)cc2)=N1`, the z-score was 0.139 in [1]; -0.288 in [2]; -0.689 in experiment [3]; -3.54 in experiment [4]; -4.52 in experiment [5]; -0.792 in experiment [6]. The z-score in experiment [7] was 0.607 (inactive); in experiment [8], -1.22; in experiment [9] it was -1.98; in experiment [10], 0.898 (inactive).
With `C=CC[C@]1(C(=O)NCCN2CCOCC2)N=C(c2ccc(OCCCO)cc2)O[C@H]1c1ccccc1`, the z-score in experiment [1] is -0.139; in experiment [2] it was -0.0761; in experiment [3], -0.0656; in experiment [4], -0.736; in [5], 0.0634; in [6], -0.607. For the same compound, the z-score in experiment [7] was -0.442 (inactive); in [8] it was -0.176; in experiment [9] it was -0.255; in experiment [10], 1.63 (inactive).
Consider `Cc1ccc(S[C@]2(C(=O)NC(C)C)CC(=O)N(Cc3ccccc3)[C@@H]2c2ccc(CO)cc2I)cc1`, for which the z-score was 0.15 in experiment [1]; 0.547 in experiment [2]; 1 in [3]; -2.02 in experiment [4]; -1.69 in experiment [5]; 0.744 in experiment [6]. For the same compound, the z-score in experiment [7] is 0.98 (inactive); in experiment [8] it was -0.25; in experiment [9] it was -1.23; in experiment [10], -1.13 (inactive).
Regarding `CN1C(=O)C2C=CC(C(O)COCc3ccccc3)N(Nc3ccc([N+](=O)[O-])cc3[N+](=O)[O-])C2C1=O` (stereo not given), the z-score in experiment [1] is 1.02; in experiment [2] it was -0.611; in [3] it was -0.832; in [4] it was -1.38; in [5], -0.988; in [6] it was -0.681. Besides, the z-score in experiment [7] was -0.985 (inactive); in experiment [8], -0.141; in experiment [9], -0.815; in experiment [10], -0.583 (inactive).
As for `O=C1C[C@@](C(=O)NCC(F)(F)F)(c2ccc([N+](=O)[O-])cc2)[C@@H](c2ccc(CO)cc2I)N1CC12CC3CC(CC(C3)C1)C2`, the z-score in experiment [1] is -2.05; in experiment [2] it was 0.463; in [3], -5.2; in experiment [4], -3.84; in [5] it was -4.03; in experiment [6] it was -0.436. The z-score in experiment [7] is 2.16 (inactive); in experiment [8] it was -0.9; in experiment [9] it was -2.17; in experiment [10], -3.86 (inactive).
With `COC(=O)[C@@]1(Cc2ccc(F)cc2)[C@H]2c3cc(C(=O)N4CCCC4)n(C[C@H](O)CO)c3C[C@H]2CN1C(=O)c1ccccc1`, the z-score in experiment [1] was -1.21; in experiment [2], 0.24; in experiment [3] it was -0.674; in experiment [4], -0.26; in experiment [5] it was -1.07; in experiment [6], -0.438. The z-score was -1.11 (inactive) in [7], -0.663 in [8], -0.371 in experiment [9] and 0.467 (inactive) in experiment [10].
For `CC(C)c1ccc(NN2C(C(O)C(C)c3ccccc3)C=CC3C(=O)N(c4ccccc4)C(=O)C32)cc1` (stereo not given), the z-score in experiment [1] was -0.625; in [2] it was -0.856; in [3] it was -1.03; in experiment [4], -1.1; in experiment [5], -1.34; in experiment [6] it was -2.13. In addition, the z-score in experiment [7] was -1.75 (inactive); in experiment [8] it was -0.628; in experiment [9], -0.102; in experiment [10] it was -0.868 (inactive).

The record behind these values is PubChem BioAssay.
